Measured values: PMC4336329 (PLoS ONE, 2015)
About 14,000 (4.5%) of roughly 310,000 compounds showed an effect of 50% or more. Effects have a minus sign here. The entries come from a sample that favours strong results as a whole.

What follows are compounds tested against human ether-à-go-go-related gene (hERG) potassium channel (human, UniProt Q12809) (assay: primary screen, population patch clamp on CHO cells stably expressing hERG; higher = less effect of the substance).
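Further: peak tail current of the secondary pulse compared with the same well before compound.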

Chain of human ether-à-go-go-related gene (hERG) potassium channel (Q12809 whole entry, looked up): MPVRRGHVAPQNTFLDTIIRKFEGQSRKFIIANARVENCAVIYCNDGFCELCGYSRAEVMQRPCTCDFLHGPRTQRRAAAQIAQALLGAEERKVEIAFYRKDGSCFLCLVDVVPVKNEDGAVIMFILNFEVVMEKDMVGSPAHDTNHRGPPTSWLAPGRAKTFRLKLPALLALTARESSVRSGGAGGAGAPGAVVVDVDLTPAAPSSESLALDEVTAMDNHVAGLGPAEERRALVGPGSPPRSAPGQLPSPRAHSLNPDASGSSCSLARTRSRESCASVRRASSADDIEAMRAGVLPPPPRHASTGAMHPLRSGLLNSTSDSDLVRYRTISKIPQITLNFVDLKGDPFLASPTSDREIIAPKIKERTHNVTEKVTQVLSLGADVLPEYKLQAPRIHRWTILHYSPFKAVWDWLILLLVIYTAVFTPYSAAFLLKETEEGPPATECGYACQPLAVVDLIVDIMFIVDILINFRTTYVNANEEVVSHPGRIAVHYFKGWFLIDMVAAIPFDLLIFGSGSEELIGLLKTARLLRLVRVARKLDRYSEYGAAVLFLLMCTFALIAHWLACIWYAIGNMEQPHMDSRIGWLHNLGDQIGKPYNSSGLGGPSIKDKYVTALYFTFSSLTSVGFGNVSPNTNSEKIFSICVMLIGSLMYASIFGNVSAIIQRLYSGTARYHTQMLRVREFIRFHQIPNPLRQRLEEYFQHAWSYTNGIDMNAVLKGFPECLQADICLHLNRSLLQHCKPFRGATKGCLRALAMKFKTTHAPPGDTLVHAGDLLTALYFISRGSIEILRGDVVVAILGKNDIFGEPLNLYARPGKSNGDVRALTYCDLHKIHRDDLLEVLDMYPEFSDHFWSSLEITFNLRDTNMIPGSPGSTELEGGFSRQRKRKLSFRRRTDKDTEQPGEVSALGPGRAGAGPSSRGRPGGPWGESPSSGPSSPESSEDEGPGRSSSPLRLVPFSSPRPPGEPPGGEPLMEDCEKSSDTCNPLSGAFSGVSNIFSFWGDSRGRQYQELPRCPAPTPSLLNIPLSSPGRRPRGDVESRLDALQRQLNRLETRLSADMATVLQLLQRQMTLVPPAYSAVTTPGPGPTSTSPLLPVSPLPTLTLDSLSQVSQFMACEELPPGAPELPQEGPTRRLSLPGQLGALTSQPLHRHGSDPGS

SMILES	hERG current change (%, negative = inhibition) at 10uM
Cc1cccc(N2CCN(C(=O)COc3cccc4c3OC(C)(C)C4)CC2)c1C	-2.16%
COc1ccc(CCNC(=O)CN2CCN(Cc3ccccc3F)C2=O)cc1OC	8.26%
CCOc1ccc2[nH]c3c(NCCCOC)ncnc3c2c1	-10%
CCOC(=O)N1CCN(C(=O)c2cc(COc3ccc(F)cc3F)on2)CC1	-17.1%
O=C(O)/C=C/C(=O)N1CCN(Cc2ccc3c(c2)OCO3)CC1	4.54%
O=C(O)c1cccc([N+](=O)[O-])c1C(=O)Nc1cccc2ccccc12	21.9%
O=C1c2ccccc2C(=O)N1CCCc1cn(C[C@H]2CC[C@@H]([C@@H]3CC[C@H](Cn4cc(CCCN5C(=O)c6ccccc6C5=O)nn4)O3)O2)nn1	-23.8%
CCC(C)[C@H]1COCCS(=O)(=O)N1Cc1ccccc1F (stereo partly shown)	-18.5%
O=C(CCN1CCCCC1)Nc1ccc(Br)cc1	-37.9%
COc1cnc(-c2ccccn2)nc1Oc1ccccc1	-72.8%
CC(C)(c1ccccc1)c1ccc(OCCCN2CCNCC2)cc1.O=C(O)C(=O)O	3.19%
Cc1ccccc1C(=O)Nc1c2c(nc3ccccc13)CCCC2	-5.54%
CC(Sc1nnc2ccccn12)C(=O)Nc1ccc(Cl)cn1 (stereo not shown)	-1.5%
COc1ccccc1CN1CCN(C(CC(C)C)c2nnnn2Cc2cccs2)CC1.Cl (stereo not shown)	-57.9%
CC1CN(S(=O)(=O)c2ccc(C(=O)N(CCCN(C)C)c3nc4cc5c(cc4s3)OCCO5)cc2)CC(C)O1.Cl (stereo not shown)	-28.8%
Cc1c(C(=O)NN2CCOCC2)oc2ccccc12	16.5%
COc1ccc(/C=N/NC(=O)c2cc(-c3cccn3C)n[nH]2)cc1OC	-27.5%
Cl.OC(COCc1ccccc1)CN1CCCC1 (stereo not shown)	-6.03%
CC(C)Oc1ccc(C(=O)NC2CCN(Cc3ccccc3)CC2)cc1	-60.8%
COc1ccc(CN2C[C@H](Cc3ccccc3)[C@@H](CC(=O)Nc3ccccc3)C2=O)cc1	-10.5%
Fc1ccc(C2CCCN2Cc2nc(Cc3ccccc3)no2)cc1 (stereo not shown)	-15.2%
CCN1C(=O)[C@H]2[C@@H](c3ccc(C)cc3)N3C(=O)N(c4ccc(C(F)(F)F)cc4)C(=O)[C@@]3(Cc3ccccc3)[C@H]2C1=O	16.3%
N#Cc1ccc(S(=O)(=O)N2CCCN(c3nc4ccc(Cl)cc4s3)CC2)cc1	-70.3%
O=C(C1=C[C@H](c2csc3ccccc23)C[C@H](OCc2ccc(CO)cc2)O1)N1CCOCC1	-59.2%
NS(=O)(=O)c1cccc(C(=O)NC2CCSc3ccccc32)c1 (stereo not shown)	7.91%
COc1ccc(C)cc1NC(=O)C(c1ccccc1)N1CCNC(=O)C1 (stereo not shown)	-5.31%

SMILES	hERG current change (%, negative = inhibition) at 10uM
COC(=O)c1cc(C(=O)NNC(=O)c2ccc3c(c2)OCO3)cc([N+](=O)[O-])c1	-7.98%
CCC(C)(C)n1nnnc1C(c1ccc(C)cc1)N1CCSCC1 (stereo not shown)	-55.1%
C=CCn1c(SCC(=O)NCc2ccco2)nnc1-c1ccc2ccccc2n1	-28.2%
COc1ccc(C(=O)COC(=O)c2ccc3c(c2)OCO3)c(OC)c1	-16.9%
COc1ccc2cc(C(=O)C3CCCN(C(=O)c4cc(=O)n(C)c(=O)n4C)C3)ccc2c1 (stereo not shown)	-38.4%
COc1ccccc1CNC(=O)COC(=O)Cc1ccc(F)cc1	8.81%
COc1cccc(C(=O)NCC2(c3ccccc3)CCCC2)c1OC	3.79%
CCOC(=O)C1CCN(C(=O)CN2C(=O)c3ccccc3Sc3ncccc32)CC1	6.06%
O=C(NCCc1ccccc1Cl)C1CCC(=O)N(Cc2ccc(Cl)cc2)C1 (stereo not shown)	-56.8%
C=CCn1c(SCC(=O)N(C)C2CCS(=O)(=O)C2)nnc1-c1ccccc1 (stereo not shown)	16.8%
Cc1cc(C)c2sc(N(CCCN(C)C)C(=O)c3ccc(S(=O)(=O)N4CCc5ccccc5C4)cc3)nc2c1.Cl	4.44%
CNCC[C@H](Oc1cccc2ccccc12)c1cccs1.Cl	-36%
COc1cc(C(=S)N2CCOCC2)ccc1O	29.3%
O=C(O)CCC(=O)NNC(=O)COc1cccc(Cl)c1	2.84%
COc1ccccc1-c1ccc(Nc2cccc(C(F)(F)F)c2)nn1	15.4%
CCOc1ccccc1CN1CCNC(=O)C1CC(=O)NCc1nccn1CC (stereo not shown)	18.8%
Cc1ncc(CN2CCC(CO)(Cc3ccccc3)CC2)s1	-7%
O=C(COC(=O)CSc1ccc([N+](=O)[O-])cc1)NCCCc1ccccc1	4.5%
CCc1ccc(OCC(=O)NCCN(C)C)c(Br)c1	-58.4%
CCOc1ccc(OCCCCNCCN)cc1.O=C(O)C(=O)O	5.79%
COc1cccc(CN2CCN(c3ncccn3)CC2)c1OC	-3.3%
COc1cc(C(=O)NC(C)c2ccc3ccccc3c2)cc(Cl)c1O (stereo not shown)	4.57%
CC1CCN(c2ccc(C(=O)O)cc2)CC1	2.86%
CCn1c(SCc2ccc([N+](=O)[O-])cc2)nnc1C(C)NC(=O)c1ccc(C)cc1 (stereo not shown)	-33.6%
CCCCn1c(SCC(=O)Nc2cc(C)on2)nnc1-c1cccs1	-48.3%
c1ccc2c(c1)nnn2-c1ncnc2sc3c(c12)CCCC3	-12.2%
